Here are results for 4 compounds from PubChem BioAssay.

Test [1] is described as follows: signal quenchers or enhancers, Cy5 substrate/SSB – biochemical, NIH Clinical Collection, E. coli SSB, artefact control for HCV NS3 helicase inhibitor project (AID 743268; call rule not given here). The conditions noted are these: Cy5-oligo bound E. coli SSB, fluorescence interference.
Test [2] has as its system Hepatitis C virus NS3 helicase. Put plainly: blockers of NS3h binding to DNA – biochemical, fluorescence polarization, NIH Clinical Collection, primary screen (AID 743270; call rule not given here). Particulars: NS3 helicase binding to Cy5-dT15 DNA, stronger effect = higher value, concentration not given here.
Test [3] concerns the target Single-stranded DNA-binding protein (Escherichia coli (strain K12)) (UniProt P0AGE0). Put plainly: SSB-ssDNA binding inhibitors – biochemical, fluorescence polarization, NIH Clinical Collection, counter-screen for HCV NS3 helicase inhibitor project (AID 743271; in the data active = inhibition above about 28%). Particulars: E. coli SSB-DNA binding, stronger effect = higher value, concentration not given here. A general note: Fluorescence polarisation rises when a labelled molecule tumbles more slowly, as on binding a larger partner.

Test [4] in a line: compounds distorting NS3 helicase fluorescence signal – biochemical, NIH Clinical Collection, artefact control for HCV NS3 helicase inhibitor project (AID 743272; call rule not given here;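 note: HCV NS3 helicase with a Cy5 labelled single stranded DNA probe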). Particulars: fluorescence interference counterscreen, HCV NS3 helicase assay; stronger effect = lower value. On the technique in general: The purpose of a counterscreen is to sort out artefacts and off-target activity.
Test [5] has as its target 6-phosphogluconate dehydrogenase, decarboxylating (Homo sapiens) (UniProt P52209). Put plainly: inhibition of human phosphogluconate dehydrogenase – biochemical, recombinant enzyme, NADPH absorbance, primary screen (AID 1159550;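 active = at least 20% inhibition of 6-phosphogluconate dehydrogenase activity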). The conditions noted are these: recombinant 6PGD, NADPH absorbance 341 nm; at 10 µM; stronger effect = higher value.
Test [6] is described as follows: modulation of C. elegans fzo-1 (AID 1259413; call rule not given here;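 note: fzo-1 mutant C. elegans worms in liquid wells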). The conditions noted are these: C. elegans fzo-1 modulator screen, mean read-out; stronger effect = higher value.
The nature of test [7]: EMT-state selective cytotoxicity in co-culture – imaging, PC-3E GFP, TEM4-18 mCherry, primary screen (AID 1345086;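 active = compounds killing one labelled cell type while sparing the other, by normalised counts and ratio limits, not self-fluorescent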;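 for all read-outs here: cells exposed to compound for 72 h before imaging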;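 for red/green cell ratio (normalised): normalised mesenchymal count divided by normalised epithelial count so high means epithelial killing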). Particulars: PC-3E GFP / TEM4-18 mCherry co-culture, imaging cell counts, at 1 µM; for red/green cell ratio (normalised): actives lie on both sides, counts scaled to control wells, 1 = unselective.
The nature of test [8]: MELAS cybrid and Rieske KO viability enhancers – cell-based, MELAS cybrids, Rieske KO mouse fibroblasts, CellTiter-Glo, primary screen (AID 1508586;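 active = mean z-score across replicates of 1.96 or higher in either the MELAS or the Rieske mutant cell line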;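 note: z relative to plate mean and SD of compound and empty wells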). The conditions noted are these: low glucose.
The target in test [9] is NAD(+) hydrolase SARM1 (Homo sapiens) (UniProt Q6SZW1). Description: blocking NAD cleavage by SARM1 SAM-TIR – cell lysate, NAD-Glo luminescence (AID 1508614;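 active = compound whose remaining NAD level is above about 45 nM, limit read from the data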;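 note: higher remaining NAD means stronger inhibition of SARM1 NADase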). Particulars: SAM-TIR HEK293T lysate NADase, at 1 µM, stronger effect = higher value.
NAD(+) hydrolase SARM1 (Homo sapiens), sequence (Q6SZW1 whole entry, looked up, the tested form may be a part): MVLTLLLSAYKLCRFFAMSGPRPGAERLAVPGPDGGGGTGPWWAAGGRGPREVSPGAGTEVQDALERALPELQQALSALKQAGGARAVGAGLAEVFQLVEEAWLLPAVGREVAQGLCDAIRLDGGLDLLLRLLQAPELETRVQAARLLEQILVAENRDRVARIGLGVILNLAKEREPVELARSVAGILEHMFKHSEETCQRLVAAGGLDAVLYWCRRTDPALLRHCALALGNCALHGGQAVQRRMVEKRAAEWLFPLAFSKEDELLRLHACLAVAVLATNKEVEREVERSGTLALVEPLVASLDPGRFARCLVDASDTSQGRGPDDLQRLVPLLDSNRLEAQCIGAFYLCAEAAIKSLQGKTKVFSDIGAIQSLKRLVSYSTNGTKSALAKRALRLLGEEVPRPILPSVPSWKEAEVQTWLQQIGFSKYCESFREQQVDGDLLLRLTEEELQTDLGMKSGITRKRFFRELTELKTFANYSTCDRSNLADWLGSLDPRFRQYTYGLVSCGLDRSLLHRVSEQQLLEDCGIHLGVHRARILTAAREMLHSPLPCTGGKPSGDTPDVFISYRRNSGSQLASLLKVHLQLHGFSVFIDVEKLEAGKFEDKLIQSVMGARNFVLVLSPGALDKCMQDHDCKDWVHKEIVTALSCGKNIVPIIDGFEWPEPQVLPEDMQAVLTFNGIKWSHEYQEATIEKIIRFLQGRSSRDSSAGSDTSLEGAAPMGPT
Test [10] has as its target Mitogen-activated protein kinase 7 (Homo sapiens) (UniProt Q13164). Put plainly: Gal4-ERK5 driven luciferase induction – cell-based, HTS, primary screen (AID 1508626;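 active = luciferase signal above three times the same-plate solvent-only control wells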;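 note: luciferase driven by Gal4-ERK5 fusion binding five Gal4 sites before minimal TATA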). The conditions noted are these: HeLa Gal4-ERK5 transactivation, 18 h, at 5 µM, stronger effect = higher value.
For the next test, the system named is F380Y. Description: BK channel mutant inhibitors and activators – cell-based, U2OS BacMam, thallium flux, beta subunits, selectivity assay, profiling panel (AID 1259406).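 Note: initial slope of Thallos dye fluorescence rise after thallium is added; log ratio against the mean of 0.3% DMSO vehicle wells on the same plate.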 The conditions noted are these: U2OS BacMam BK variants, at 30 µM.
Another test has as its system F380Y/beta2Delta. The description is as above. Particulars: U2OS BacMam BK variants, at 30 µM.
The target in test [11] is Calcium-activated potassium channel subunit alpha-1 (Homo sapiens) + Leucine-rich repeat-containing protein 26 (Homo sapiens) (UniProt Q12791+Q2I0M4). Described as above. The conditions noted are these: U2OS BacMam BK variants, F380Y/Slo1WT/gamma1, at 30 µM.
Calcium-activated potassium channel subunit alpha-1 (Homo sapiens) + Leucine-rich repeat-containing protein 26 (Homo sapiens), sequence (Q2I0M4 whole entry, looked up, one chain of several): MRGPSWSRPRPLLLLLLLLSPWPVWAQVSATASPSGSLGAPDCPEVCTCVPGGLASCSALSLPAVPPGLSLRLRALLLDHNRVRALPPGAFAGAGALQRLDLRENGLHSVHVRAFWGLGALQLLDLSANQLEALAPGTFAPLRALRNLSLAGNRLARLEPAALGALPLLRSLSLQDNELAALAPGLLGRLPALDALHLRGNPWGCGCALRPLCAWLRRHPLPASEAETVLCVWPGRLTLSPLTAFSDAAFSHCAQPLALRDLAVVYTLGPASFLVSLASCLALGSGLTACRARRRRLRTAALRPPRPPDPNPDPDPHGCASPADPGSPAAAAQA
Another test deals with R275C. The description is as above. The conditions noted are these: U2OS BacMam BK variants, at 30 µM.
Another test concerns R275C/beta1. Described as above. Particulars: U2OS BacMam BK variants, at 30 µM.
The subject of another test is R275C/beta2Delta. The test is described as above. The conditions noted are these: U2OS BacMam BK variants, at 30 µM.
Test [12] can be described thus: viability loss with induced miR-34 in A549 – imaging, A549 dox-inducible miR-34, nuclei and caspase counts, primary screen (AID 1347080;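 active = compounds whose cell count with miR-34 switched on is under 0.7 times the count with it off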). Particulars: A549 miR-34 inducible, Hoechst nuclei count, 48 h.
Test [13] can be described thus: galactose survival enhancers in mitochondrial complex I cybrids – cell-based, galactose medium, ATP luminescence, primary screen (AID 1645843;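 active = z-score of at least 1.8 in each of two replicates, scored against plate mean and spread of sample wells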;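 note: positive z means more ATP and so rescue of galactose-driven cybrid death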). Particulars: complex I mutant cybrid cells, 72 h, stronger effect = higher value.
[14] abbreviates: measured here: epithelial PC-3E GFP cell survival.
Setting [15] is: measured here: mesenchymal TEM4-18 mCherry cell survival.
The mark [16] stands for this setting: MELAS cybrid survival, CellTiter-Glo 48 h, stronger effect = higher value.
The mark [17] stands for this setting: Rieske KO mouse fibroblast survival, CellTiter-Glo 72 h.

The inhibition is the change of the read-out against control, counted positive when it falls.

SMILES strings stand for the structures. Where “and” joins values, the source holds several entries; their conditions need not be identical. Equal values may be shown once. Calls of active or inactive are those of the source.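 Rule for the calls, unless noted: active = thallium flux through the channel raised or lowered by more than 3 SD from vehicle-only wells, actives on both sides; inactive = the rest.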

6-phosphogluconate dehydrogenase, decarboxylating (Homo sapiens), sequence (P52209 whole entry, looked up): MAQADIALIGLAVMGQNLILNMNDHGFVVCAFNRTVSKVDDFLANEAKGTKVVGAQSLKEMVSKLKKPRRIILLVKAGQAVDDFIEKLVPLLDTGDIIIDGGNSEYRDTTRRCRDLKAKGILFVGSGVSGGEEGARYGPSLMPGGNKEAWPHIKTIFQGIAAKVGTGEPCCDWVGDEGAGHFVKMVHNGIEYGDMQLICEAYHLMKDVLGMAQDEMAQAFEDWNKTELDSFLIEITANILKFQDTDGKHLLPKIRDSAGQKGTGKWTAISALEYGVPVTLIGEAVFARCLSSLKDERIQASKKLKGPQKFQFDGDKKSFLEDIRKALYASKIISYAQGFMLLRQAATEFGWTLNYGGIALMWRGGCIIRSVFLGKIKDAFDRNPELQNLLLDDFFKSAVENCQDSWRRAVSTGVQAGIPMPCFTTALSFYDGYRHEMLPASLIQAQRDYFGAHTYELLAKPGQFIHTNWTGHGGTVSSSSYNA
Mitogen-activated protein kinase 7 (Homo sapiens), sequence (Q13164 whole entry, looked up, the tested form may be a part): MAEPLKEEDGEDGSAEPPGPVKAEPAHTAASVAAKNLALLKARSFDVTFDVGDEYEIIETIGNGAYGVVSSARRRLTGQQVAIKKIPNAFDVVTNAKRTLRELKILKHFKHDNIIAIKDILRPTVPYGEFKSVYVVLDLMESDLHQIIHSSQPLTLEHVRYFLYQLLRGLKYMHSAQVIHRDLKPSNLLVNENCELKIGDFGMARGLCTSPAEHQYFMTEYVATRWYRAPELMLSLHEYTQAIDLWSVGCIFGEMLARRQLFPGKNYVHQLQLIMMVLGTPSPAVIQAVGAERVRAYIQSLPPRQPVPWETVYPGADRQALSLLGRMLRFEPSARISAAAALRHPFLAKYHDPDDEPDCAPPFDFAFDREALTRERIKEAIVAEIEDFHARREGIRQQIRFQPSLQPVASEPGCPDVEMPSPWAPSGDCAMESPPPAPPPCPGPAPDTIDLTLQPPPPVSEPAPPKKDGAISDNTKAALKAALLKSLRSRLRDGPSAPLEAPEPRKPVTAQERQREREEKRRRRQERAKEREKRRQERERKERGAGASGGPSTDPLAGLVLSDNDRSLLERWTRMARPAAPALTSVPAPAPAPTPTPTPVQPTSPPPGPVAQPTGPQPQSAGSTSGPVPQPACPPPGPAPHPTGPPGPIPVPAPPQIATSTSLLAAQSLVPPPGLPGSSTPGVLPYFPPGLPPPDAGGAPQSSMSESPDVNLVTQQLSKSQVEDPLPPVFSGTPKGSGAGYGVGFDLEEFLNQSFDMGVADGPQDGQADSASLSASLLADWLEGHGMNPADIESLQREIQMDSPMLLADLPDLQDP

In the case of `CC(C(=O)O)c1ccc(-c2ccccc2)c(F)c1` (configuration not stated), the fluorescence ratio in [1] was 0.95 (inactive) and 0.99 (inactive); in test [4] it was 0.9 (inactive) and 0.98 (inactive). Further, the inhibition was -2.77% (inactive) and -3.18% (inactive) in [2]; 6.83% (inactive) and 0.29% (inactive) in test [3]; 19% (inactive) in test [5]. Moreover, in [6], the mean signal was 239 (inactive). Moreover, the red/green cell ratio (normalised) in test [7] is 1.1 (inactive). Moreover, the figures for the normalised cell number in [7] (setting [14]) and in test [7] (setting [15]) were 1.07 and 1.18, respectively. In addition, the z-score in test [8] (setting [16]) is -0.289 (inactive) and 0.565 (inactive) and 0.434 (inactive); in test [8] (setting [17]) it was 1.18 and -0.0179 and 1.37. Moreover, the remaining NAD in test [9] was 10 nM (inactive). The luciferase signal in test [10] is 40 AU (inactive). The log fold change Tl+ flux in the test on F380Y is 0.0247 (inactive); with F380Y/beta2Delta, -0.00435 (inactive); in test [11] it was 0.0464 (inactive); in the test on R275C, -0.0123 (inactive); in the test with R275C/beta1, 0.0432 (inactive); with R275C/beta2Delta, 0.0621 (inactive).
As for `C[N+]1(C)CCCC(OC(=O)C(O)(c2ccccc2)c2ccccc2)C1` (configuration not stated), the fluorescence ratio was 1.02 (inactive) in [1] and 0.96 (inactive) in test [4]. Also, the inhibition is -3.18% (inactive) in test [2], -3.53% (inactive) in test [3] and -19.7% (inactive) in test [5]. In addition, in [6], the mean signal is 266 (inactive). Further, the red/green cell ratio (normalised) in test [7] is 1.05 (inactive). The normalised cell number in [7] (setting [14]) stood at 1.31; in [7] (setting [15]) it was 1.37. For the same compound, the fold change in test [12] (stronger effect = lower value, cell number ratio, induced over uninduced) is 0.951 (inactive) and 0.851 (inactive) and 0.901 (inactive); in test [12] (measured here: relative caspase fold change +Dox/-Dox), 0.965 and 1.32 and 4.07. Further, the cell count in [12] (measured here: total cells with miR-34 induction, stronger effect = lower value) was 10300 and 8730 and 11200; in test [12] (measured here: total cells without miR-34 induction), 10800 and 10200 and 12500. In addition, the z-score in [8] (setting [16]) was 0.378 (inactive); in test [8] (setting [17]), 0.26; in test [13], 0.49 (inactive). The remaining NAD in [9] is 10 nM (inactive). The luciferase signal in [10] was 36 AU (inactive). For the same compound, the log fold change Tl+ flux with F380Y is 0.00904 (inactive); in the test with F380Y/beta2Delta, -0.0376 (inactive); in [11] it was -0.0154 (inactive); in the test with R275C, 0.00512 (inactive); in the test with R275C/beta1 it was 0.0318 (inactive); in the test with R275C/beta2Delta, -0.0151 (inactive).
With `CNCCC(Oc1ccc(C(F)(F)F)cc1)c1ccccc1` (configuration not stated), the fluorescence ratio is 1.04 (inactive) in [1] and 1.03 (inactive) in test [4]. Also, the inhibition in test [2] was -2.27% (inactive); in test [3], -2.76% (inactive); in test [5] it was 19% (inactive). Further, the mean signal in [6] was 190 (inactive). The red/green cell ratio (normalised) in test [7] was 1 (inactive). Moreover, the normalised cell number in test [7] (setting [14]) turned out to be 1.16; in test [7] (setting [15]), 1.15. Besides, the z-score is 1.26 (inactive) and -0.395 (inactive) and -0.285 (inactive) in test [8] (setting [16]); -2.64 and 0.201 and 0.197 in test [8] (setting [17]). Also, in [9], the remaining NAD is 10 nM (inactive). Besides, the log fold change Tl+ flux in the test with F380Y is 0.129 (active); in the test with F380Y/beta2Delta, 0.189 (active); in test [11], 0.0464 (inactive); in the test with R275C, -0.0214 (inactive); in the test on R275C/beta1 it was 0.297 (active); in the test with R275C/beta2Delta it was 0.0608 (inactive).
In the case of `CCCC(=O)OC1(C(=O)CO)CCC2C3CCC4=CC(=O)CCC4(C)C3C(O)CC21C` (configuration not stated), in test [5], the inhibition is -0.0758% (inactive).
